Measurements as given in the supplement of paper PMC6555819.

Assays:
Assay in all cases: PBM binding z-score (relative to random genomic background probes); higher = stronger binding; sequences stand for … in GC…GCGATTGACAGCGTAGAATGAAGG
[1] = test system: RARb homodimer (NR concentration 270 nM)
In short: (§1)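 Probes were double-stranded and carried 34-nt variable regions with direct-repeat seeds, single-nucleotide variants, half-site ablations and random human genomic background sequences, printed on custom Agilent 4×180K protein-binding microarrays. Arrays were incubated 1 h with ligand-free nuclear receptor dimers in PBS pH 7.4, 2% milk, 0.02% Triton X-100, 1 mM DTT, 0.2 mg/mL BSA and 0.4 mg/ml salmon testes DNA. Antibodies against each partner (one per run) detected binding, and scanned fluorescence was regression-normalized. Binding z-scores use the random background probes as reference.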

[2] = test system: RARg:RXRa (NR concentration 270 nM, RXRa partner concentration 90 nM)
In short: as §1

[3] = test system: RARg homodimer (NR concentration 270 nM)
In short: as §1

[4] = test system: RXRa DBDmut IVT, anti-RXR (DBD mutation: RXRa K156A/R161A, NR concentration 90 nM)
In short: as §1

[5] = test system: RXRa homodimer (NR concentration 180 nM)
In short: as §1

[6] = test system: THRa:RXRa (NR concentration 90 nM, RXRa partner concentration 90 nM)
In short: as §1

[7] = test system: THRa homodimer (NR concentration 90 nM)
In short: as §1

[8] = test system: VDR homodimer (NR concentration 270 nM)
In short: as §1

Sequence	PBM binding z-score [1]	PBM binding z-score [2]	PBM binding z-score [3]	PBM binding z-score [4]	PBM binding z-score [5]	PBM binding z-score [6]	PBM binding z-score [7]	PBM binding z-score [8]
CGAACTAGGTCATCAAGGACAGTGAATACATTGA	3.18	3.95	4.85	1.92	2.67	3.87	2.11	1.83
TCGAGTAGGTTAGTTGGGGCATTCAGCCAACATA	0.525	-0.065	-0.0945	0.0825	-0.226	1.01	-0.251	-0.0385
TCTTGTAGATCAAAGGTTAAGAACGCCGAAGCCT	1.51	1.82	0.951	0.794	3.38	1.53	-0.428	0.13
ATATGTAGGTTACATCCGGTTCATTCAGGCTATG	1	1.42	1.13	1.95	1.54	2.03	0.768	4.45
ACTATTAATTGAGACGAGGGCAACCGATAGGTTG	1.56	0.73	0.967	0.688	0.753	1.33	1.03	1.64
TCTTGTAGATCAAAAGAGGTTAAGAAAGTGCGCT	0.976	0.867	0.449	0.343	1.35	2.6	-0.614	0.274
TCGAGTAGGTTAGGGGCAGTCAGAATGGCGTCGA	1.27	0.245	0.258	0.0348	0.203	0.742	0.229	0.0516
TCTGGGAGGACACGAAAGGTCAGAGCTCGACATC	4.8	4.88	5.82	0.799	4.23	3.73	1.59	1.27
TCATATAGGTAATACAGGTGAAAGCCGGCATCTA	0.482	0.795	0.815	1.69	1.55	1.14	0.273	0.67
CGACCAAGGTCAGCAGGTCAGTGAAAGCGACGTG	4.67	6.06	6.15	2.12	4.83	3.54	1.63	1.16
TCGAGTCGGTTAGTCGGGGCATTCAGCCAACATA	-0.0359	-0.443	-0.657	0.05	-0.48	0.291	-0.232	0.101
ATATGTAGGTTAGCTGGGGTCATTCAGACTAGGC	3.87	4.18	2.91	2.27	5.35	5.18	3.18	5.47
ACTGGCAGGCCAAGTTTGGGTCACTCAAACAAAG	2.35	2.51	1.97	-0.557	0.925	2.56	1.14	-0.0755
GATACAGGGTAAGCTAGAGGCCAGAGTATGGAAA	0.413	0.988	0.547	-0.967	0.303	0.219	-0.653	-0.382
GGAACGAGGGCAAAGTGGATAGCATCTGTCGACG	1.05	1.54	1.53	2.28	1.21	0.965	-0.332	1.01
CTACTAAGGTGAACAAGGTCGTTGATTACTATTC	2.33	2.35	1.64	1.81	2.34	3.61	2.82	2.67
CCTAGTTCGTCAAGGTCACACACGCTATAGGTAC	4.36	4.84	4.77	4.16	4.74	4.39	4.47	6.91
ATCTCTACGTAAAAGTTCAGTGAATCCCGAGGAT	2.42	1.57	2	0.755	0.831	0.591	0.154	1.5
AGCGAAAGGTCGTGAGGTGAGTATACAGAAAGGC	3.19	4.63	3.87	0.985	5.33	3.46	1.27	0.74

Sequence	PBM binding z-score [1]	PBM binding z-score [2]	PBM binding z-score [3]	PBM binding z-score [4]	PBM binding z-score [5]	PBM binding z-score [6]	PBM binding z-score [7]	PBM binding z-score [8]
TCATATAGGTATAGGTGAAAGTCGAACGATATGA	0.405	0.646	0.511	0.538	1.13	0.242	-0.544	-0.127
GCTCGGAGGTCAAGGTCAGAGCTTTGTCCGTAGA	5.13	7.02	7.59	3.19	7.07	4.24	2.72	3.21
CCTACGGGGCCAAAAAGGTCATTGATGCCGATAA	4.54	5.07	4.8	1.23	5.09	3.44	0.423	3.98
CCTAGTTGGTCAGGATGTCACACACCGGATATGA	1.17	0.74	1.1	0.164	0.209	0.0669	0.525	0.443
CAAACTAGGTCACAGAGGTCCAAGTCCGTGCGTA	3.68	4.67	5.11	1.99	3.35	3.83	1.52	2.2
ATCGAAAGGTCGAGGGTGAGTATACCCACCCGAA	2.59	4.14	4.24	0.471	4.59	1.94	-0.00779	0.138
ATCTCTAGGTAAAAGTACAGTGAATCCCGAGGAT	-0.337	0.567	0.702	-0.00884	0.199	0.284	0.0784	0.123
AATACAGGGTCACTAGGCCAGATTAGGTACGAAT	3.44	5.37	4.96	3.03	5.9	3.57	1.46	2.83
ATACCCAGGTGATCGTGAGGTCGTTGATACTAAC	2	1.49	0.63	0.432	1.39	3.14	2.72	2.52
AATACAGGGCCACTAGGCCAGAGTAGGTACGAAT	0.294	0.551	0.711	-0.4	0.289	-0.0637	-0.308	0.318
GGAACGAGGGCAAGTGGATAGCAGAGTTTGATGG	1.59	1.62	2.03	1.93	0.87	1.1	-0.000164	1.39
TGTCAAAGTTCAAAGGTAACGTACGTATCCACAC	3.77	6.34	5.94	4.49	6.98	2.98	0.0494	4.29
ACAGACAGGTGAGTGTAGGTAACTCAGCTGGACG	-0.178	0.259	0.401	-0.328	0.232	1.33	-0.572	-0.361
GGAACGAGGGCATTCGAGTTGATAGAATGGCGAT	0.53	1.01	1.5	2.88	0.761	3.35	-0.605	3.02
AGTCTAAGTTCAGGACGAGGTAACGTAAAGCACG	1.85	3.11	2.65	3.28	1.57	3.56	1.99	2.62
GCTTACGGGTCAAAGTTTATAGCATGAATAGAAT	2.72	5.32	4.39	3.19	7.06	2.9	-0.354	2.25
TCATATAGGCAAAAGGTGAAAGTCGGTGTGGTAA	1.81	1.45	0.567	1.45	2.12	1.24	0.0725	0.163
ATACCAAGGTGTTCGTGAGGTCGTTGATACTAAC	1.53	0.824	0.278	0.712	0.997	2.96	2.38	2.98
TCCTGTAGATCAAAGGTTAAGAAAGCCGAAGCCT	1.39	1.89	0.87	0.61	3.17	1.24	-0.54	-0.182

Sequence	PBM binding z-score [1]	PBM binding z-score [2]	PBM binding z-score [3]	PBM binding z-score [4]	PBM binding z-score [5]	PBM binding z-score [6]	PBM binding z-score [7]	PBM binding z-score [8]
TCTTGTAGATCAAGCAGGTAAAGAAAGCCTGAGT	-0.462	-0.262	-0.32	0.476	-0.157	0.095	-0.499	-0.555
CCTAGCAGGCTAGGGTCACTCAAGCATTTCGCTT	2.67	3.35	2.35	0.61	3.65	3.64	1.81	1.07
AATACAGGGTCACTAGGCCAGGGTAGGTACGAAT	3.44	4.88	4.64	2.33	5.25	3.41	1.34	2.71
TCTCGGAGGACACGAAAGGTCAGAGCGCGACATC	4.91	5.18	5.35	1.09	4.3	3.82	1.12	1.22
ATATGTAGCTTAGCTGGGGTCATTCAGACTAGGC	3.13	3.19	2.02	1.54	5.09	3.92	2.85	3.19
CCTACTTGGCCAAGGTCATTGATCAGTCAAAGCA	3.78	4.01	3.47	2.56	3.83	3.82	3.07	3.62
CCTACTGGGCCATTCAGACGTCATTGATCATATG	-0.514	-0.25	0.169	-0.119	-0.341	-0.533	-0.741	-0.378
TGAATGAGGTTAAAGCTCAGGGAACGTGGCGTCG	0.437	1.9	0.981	1.06	2.71	2.16	0.216	0.0356
TCTTGTAGATCAAATGTTAAGAAAGCCGAAGCCT	-0.797	-0.173	-0.241	1.15	0.176	-0.551	-0.39	-0.522
AGAATGAGGTTACCAAAAATCAGGGAAACGCTTG	0.769	1.84	1.53	1.07	2.47	2.57	1.03	0.541
CGTCCAAGGTCAATGCTAGGTCAGTGAAAGCATT	4.88	7.68	6.83	3.85	5.28	4.31	2.74	3.1
AATACAGGGTCATAGTAGGCCAGAGTACGCACAG	3.26	4.92	4.13	3.36	5.63	4.23	1.41	3.6
TCTATTAGTTAATTAGGGCAACCGAAACAGCGGA	0.756	0.526	0.551	1.16	0.875	1.05	0.627	0.625
GGAACGAGGGCAAGTTTATAGCAGAGTTTGATGG	1.78	1.5	2.19	2.62	0.81	1.07	0.0695	2.89
CCGACTGGGGCAGAAAGCTTACCATACCATCCGG	-0.46	-0.395	-0.221	-0.744	-0.422	-0.808	-0.889	-0.719
TCTGCTAGGTCAGTTGGTAAGCTAACGAGCTGCC	1.95	2.35	3.32	0.399	0.543	1.16	-0.266	-0.694
CGTCCAAGGTCAATGCTAGGTAAGTGAAAGCATT	3.93	5.7	6.12	3.33	4.48	3.84	2	2.06
CCTACTGGGCCAAAAAGCTCATTGATGCCGATAA	-0.842	-0.596	-0.419	-0.369	-0.638	-0.815	-0.619	-0.487
